# Source: ChEMBL document CHEMBL1961873, “Compounds: GSK PKIS; Assays: Nanosyn kinase panel” (2012)
# Legend:
# [1] = target: Sphingosine kinase 1 (Homo sapiens) (UniProt Q9NYA1); details: at 1 µM;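 note: mean SPHK1 inhibition value reported from the GSK PKIS kinase panel screen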
# [2] = target: T1, Sphingosine kinase 2 (Homo sapiens) (UniProt Q9NRA0); details: at 0.1 µM
# T1 sequence (whole entry): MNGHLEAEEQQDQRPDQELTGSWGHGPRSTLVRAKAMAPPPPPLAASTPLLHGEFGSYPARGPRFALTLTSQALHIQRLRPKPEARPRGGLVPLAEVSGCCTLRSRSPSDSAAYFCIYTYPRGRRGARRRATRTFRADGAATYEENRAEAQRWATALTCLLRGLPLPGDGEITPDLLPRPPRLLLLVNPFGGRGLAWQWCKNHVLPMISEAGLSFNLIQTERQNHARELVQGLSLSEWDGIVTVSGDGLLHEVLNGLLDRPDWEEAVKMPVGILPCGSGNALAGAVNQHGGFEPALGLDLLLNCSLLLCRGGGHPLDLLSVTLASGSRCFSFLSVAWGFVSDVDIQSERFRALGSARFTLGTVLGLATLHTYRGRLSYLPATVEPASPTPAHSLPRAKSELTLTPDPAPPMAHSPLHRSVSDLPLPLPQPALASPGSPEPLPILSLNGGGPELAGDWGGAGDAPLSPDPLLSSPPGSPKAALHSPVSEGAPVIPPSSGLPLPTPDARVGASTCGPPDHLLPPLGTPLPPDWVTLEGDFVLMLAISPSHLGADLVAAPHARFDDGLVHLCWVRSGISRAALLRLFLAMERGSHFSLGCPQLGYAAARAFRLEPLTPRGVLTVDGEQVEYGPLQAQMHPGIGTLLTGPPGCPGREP
# [3] = target: T1, Sphingosine kinase 2 (Homo sapiens); details: at 1 µM
# [4] = target: Casein kinase II subunit alpha (Homo sapiens) (UniProt P68400); details: at 0.1 µM
# Casein kinase II subunit alpha (Homo sapiens), sequence (P68400 whole entry, looked up): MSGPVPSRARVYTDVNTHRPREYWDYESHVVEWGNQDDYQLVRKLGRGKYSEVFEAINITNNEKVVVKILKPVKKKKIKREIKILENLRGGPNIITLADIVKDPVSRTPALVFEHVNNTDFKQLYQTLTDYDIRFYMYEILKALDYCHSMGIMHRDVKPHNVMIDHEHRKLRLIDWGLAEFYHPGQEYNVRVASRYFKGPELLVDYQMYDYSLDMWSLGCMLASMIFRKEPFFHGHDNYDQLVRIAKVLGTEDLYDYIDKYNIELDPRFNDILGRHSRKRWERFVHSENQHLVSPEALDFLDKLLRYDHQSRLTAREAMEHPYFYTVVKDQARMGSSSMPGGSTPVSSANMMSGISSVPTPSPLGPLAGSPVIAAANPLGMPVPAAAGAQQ
# [5] = target: Casein kinase II subunit alpha (Homo sapiens) (UniProt P68400); details: at 1 µM
# [6] = target: T2, Inhibitor of nuclear factor kappa-B kinase subunit alpha (Homo sapiens) (UniProt O15111); details: at 0.1 µM
# T2 sequence (whole entry): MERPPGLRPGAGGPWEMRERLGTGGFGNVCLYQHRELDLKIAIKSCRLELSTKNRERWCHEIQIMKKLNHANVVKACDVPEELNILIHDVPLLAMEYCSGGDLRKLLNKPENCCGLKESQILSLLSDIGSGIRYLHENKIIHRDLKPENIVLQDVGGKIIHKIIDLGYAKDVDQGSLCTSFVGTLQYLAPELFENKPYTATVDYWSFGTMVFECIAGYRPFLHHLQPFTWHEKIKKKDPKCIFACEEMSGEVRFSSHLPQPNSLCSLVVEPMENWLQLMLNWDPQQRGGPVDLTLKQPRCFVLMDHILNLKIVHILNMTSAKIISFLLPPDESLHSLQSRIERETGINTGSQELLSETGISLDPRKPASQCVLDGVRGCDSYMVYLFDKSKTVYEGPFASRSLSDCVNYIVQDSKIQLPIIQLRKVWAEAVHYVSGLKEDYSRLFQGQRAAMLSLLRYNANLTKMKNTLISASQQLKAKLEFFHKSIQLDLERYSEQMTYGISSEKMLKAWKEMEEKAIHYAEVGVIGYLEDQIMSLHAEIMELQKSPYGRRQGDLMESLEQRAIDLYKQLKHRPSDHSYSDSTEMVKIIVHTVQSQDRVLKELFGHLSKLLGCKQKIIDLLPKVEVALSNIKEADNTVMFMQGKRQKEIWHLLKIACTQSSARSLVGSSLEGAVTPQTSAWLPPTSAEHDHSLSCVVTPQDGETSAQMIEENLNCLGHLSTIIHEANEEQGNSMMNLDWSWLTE
# [7] = target: T2, Inhibitor of nuclear factor kappa-B kinase subunit alpha (Homo sapiens); details: at 1 µM
# [8] = target: T3, Inhibitor of nuclear factor kappa-B kinase subunit beta (Homo sapiens) (UniProt O14920); details: at 0.1 µM
# T3 sequence (whole entry): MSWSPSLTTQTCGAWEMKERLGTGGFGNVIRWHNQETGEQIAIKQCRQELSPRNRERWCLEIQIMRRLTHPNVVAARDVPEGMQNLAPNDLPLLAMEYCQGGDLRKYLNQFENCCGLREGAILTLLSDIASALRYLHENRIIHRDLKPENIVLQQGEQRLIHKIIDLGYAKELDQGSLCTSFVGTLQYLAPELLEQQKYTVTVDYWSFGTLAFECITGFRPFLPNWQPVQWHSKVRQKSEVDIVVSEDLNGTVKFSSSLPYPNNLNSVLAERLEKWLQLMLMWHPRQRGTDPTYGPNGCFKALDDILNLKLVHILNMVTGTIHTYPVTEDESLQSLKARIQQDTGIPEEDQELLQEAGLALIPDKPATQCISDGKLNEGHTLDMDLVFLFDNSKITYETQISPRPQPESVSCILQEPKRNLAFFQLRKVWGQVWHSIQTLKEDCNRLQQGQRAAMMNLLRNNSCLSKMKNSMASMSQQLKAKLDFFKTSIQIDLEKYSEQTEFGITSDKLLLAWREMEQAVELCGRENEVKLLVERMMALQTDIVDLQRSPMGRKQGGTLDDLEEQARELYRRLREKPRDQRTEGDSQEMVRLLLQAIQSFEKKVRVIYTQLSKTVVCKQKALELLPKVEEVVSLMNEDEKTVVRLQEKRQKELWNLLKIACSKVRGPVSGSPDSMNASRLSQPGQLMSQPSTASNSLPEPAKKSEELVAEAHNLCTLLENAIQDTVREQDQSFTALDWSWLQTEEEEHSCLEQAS
# [9] = target: T3, Inhibitor of nuclear factor kappa-B kinase subunit beta (Homo sapiens); details: at 1 µM
# [10] = target: T4, Inhibitor of nuclear factor kappa-B kinase subunit epsilon (Homo sapiens) (UniProt Q14164); details: at 0.1 µM
# T4 sequence (whole entry): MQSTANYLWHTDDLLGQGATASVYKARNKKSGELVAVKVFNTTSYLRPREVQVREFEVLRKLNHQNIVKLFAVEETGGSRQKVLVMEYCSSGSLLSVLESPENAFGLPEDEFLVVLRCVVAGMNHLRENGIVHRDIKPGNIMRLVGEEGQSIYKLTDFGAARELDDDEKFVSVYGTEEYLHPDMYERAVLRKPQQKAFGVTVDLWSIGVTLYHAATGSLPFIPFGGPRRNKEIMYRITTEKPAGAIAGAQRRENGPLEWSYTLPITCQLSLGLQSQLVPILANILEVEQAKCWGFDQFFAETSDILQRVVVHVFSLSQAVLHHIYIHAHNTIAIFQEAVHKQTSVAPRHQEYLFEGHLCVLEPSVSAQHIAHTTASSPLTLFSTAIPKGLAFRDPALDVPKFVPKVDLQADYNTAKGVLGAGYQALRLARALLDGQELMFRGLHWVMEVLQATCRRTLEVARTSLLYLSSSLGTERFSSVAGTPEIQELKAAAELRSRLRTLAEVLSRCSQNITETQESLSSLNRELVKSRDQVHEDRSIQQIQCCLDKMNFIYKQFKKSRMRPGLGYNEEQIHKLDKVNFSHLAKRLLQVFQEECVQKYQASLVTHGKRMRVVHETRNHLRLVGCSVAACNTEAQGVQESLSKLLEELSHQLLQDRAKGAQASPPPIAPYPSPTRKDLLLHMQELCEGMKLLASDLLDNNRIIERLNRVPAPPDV
# [11] = target: T4, Inhibitor of nuclear factor kappa-B kinase subunit epsilon (Homo sapiens); details: at 1 µM
# [12] = target: T5, Serine/threonine-protein kinase Nek1 (Homo sapiens) (UniProt Q96PY6); details: at 0.1 µM
# T5 sequence (whole entry): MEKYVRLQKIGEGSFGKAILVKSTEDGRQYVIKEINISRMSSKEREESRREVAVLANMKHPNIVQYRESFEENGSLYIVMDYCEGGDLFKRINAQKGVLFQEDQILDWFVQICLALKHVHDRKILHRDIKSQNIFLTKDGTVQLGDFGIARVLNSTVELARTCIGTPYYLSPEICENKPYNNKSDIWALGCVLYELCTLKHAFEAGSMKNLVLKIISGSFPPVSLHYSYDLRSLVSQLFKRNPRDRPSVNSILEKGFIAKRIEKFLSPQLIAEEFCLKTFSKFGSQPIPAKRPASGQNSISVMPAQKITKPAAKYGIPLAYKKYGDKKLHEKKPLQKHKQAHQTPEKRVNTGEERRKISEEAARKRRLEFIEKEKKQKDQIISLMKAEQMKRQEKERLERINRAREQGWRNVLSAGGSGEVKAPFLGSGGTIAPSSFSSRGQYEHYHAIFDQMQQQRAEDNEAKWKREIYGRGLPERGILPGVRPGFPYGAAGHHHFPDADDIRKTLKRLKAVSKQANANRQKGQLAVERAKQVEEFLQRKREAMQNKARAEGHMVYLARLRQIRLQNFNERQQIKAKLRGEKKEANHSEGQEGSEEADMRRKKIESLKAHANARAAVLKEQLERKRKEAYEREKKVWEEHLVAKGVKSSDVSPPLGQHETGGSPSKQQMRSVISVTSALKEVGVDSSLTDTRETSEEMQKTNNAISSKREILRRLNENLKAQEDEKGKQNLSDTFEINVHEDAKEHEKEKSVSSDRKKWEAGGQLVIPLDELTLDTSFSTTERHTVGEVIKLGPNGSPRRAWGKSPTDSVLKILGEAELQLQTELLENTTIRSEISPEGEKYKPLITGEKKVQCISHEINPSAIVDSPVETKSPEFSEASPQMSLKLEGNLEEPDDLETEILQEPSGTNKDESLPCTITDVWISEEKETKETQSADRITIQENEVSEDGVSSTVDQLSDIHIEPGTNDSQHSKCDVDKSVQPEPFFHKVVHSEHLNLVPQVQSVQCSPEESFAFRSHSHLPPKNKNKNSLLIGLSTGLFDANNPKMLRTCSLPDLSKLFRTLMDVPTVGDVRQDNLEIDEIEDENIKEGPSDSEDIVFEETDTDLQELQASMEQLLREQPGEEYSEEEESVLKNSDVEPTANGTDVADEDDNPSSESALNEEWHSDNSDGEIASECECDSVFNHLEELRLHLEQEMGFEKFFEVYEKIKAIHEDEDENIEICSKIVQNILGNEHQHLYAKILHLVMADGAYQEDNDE
# [13] = target: T5, Serine/threonine-protein kinase Nek1 (Homo sapiens); details: at 1 µM
# [14] = target: T6, Serine/threonine-protein kinase Nek2 (Homo sapiens) (UniProt P51955); details: at 0.1 µM
# T6 sequence (whole entry): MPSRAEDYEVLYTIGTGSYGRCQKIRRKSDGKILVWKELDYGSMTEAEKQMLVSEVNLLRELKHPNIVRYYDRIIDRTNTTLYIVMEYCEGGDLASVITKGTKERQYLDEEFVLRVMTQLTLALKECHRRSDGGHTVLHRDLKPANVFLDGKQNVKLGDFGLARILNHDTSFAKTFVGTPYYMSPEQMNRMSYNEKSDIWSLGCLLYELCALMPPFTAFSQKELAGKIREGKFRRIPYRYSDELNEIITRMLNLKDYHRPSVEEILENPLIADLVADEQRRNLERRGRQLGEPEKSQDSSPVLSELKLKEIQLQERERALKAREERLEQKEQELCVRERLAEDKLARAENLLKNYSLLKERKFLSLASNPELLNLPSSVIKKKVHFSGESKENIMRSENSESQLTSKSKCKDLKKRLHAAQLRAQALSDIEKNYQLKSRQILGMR
# [15] = target: T6, Serine/threonine-protein kinase Nek2 (Homo sapiens); details: at 1 µM
# [16] = target: Serine/threonine-protein kinase Nek6 (Homo sapiens) (UniProt Q9HC98); details: at 0.1 µM
# Serine/threonine-protein kinase Nek6 (Homo sapiens), sequence (Q9HC98 whole entry): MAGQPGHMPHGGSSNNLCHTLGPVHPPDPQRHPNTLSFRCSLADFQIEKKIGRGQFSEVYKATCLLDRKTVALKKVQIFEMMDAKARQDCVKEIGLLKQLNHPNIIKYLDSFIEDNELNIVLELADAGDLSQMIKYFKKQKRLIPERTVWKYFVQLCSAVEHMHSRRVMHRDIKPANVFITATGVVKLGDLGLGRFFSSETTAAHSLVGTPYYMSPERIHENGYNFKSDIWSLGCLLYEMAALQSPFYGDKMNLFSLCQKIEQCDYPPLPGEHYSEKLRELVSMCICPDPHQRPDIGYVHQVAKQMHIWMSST
# [17] = target: Serine/threonine-protein kinase Nek6 (Homo sapiens) (UniProt Q9HC98); details: at 1 µM
# [18] = target: Serine/threonine-protein kinase Nek7 (Homo sapiens) (UniProt Q8TDX7); details: at 0.1 µM
# Serine/threonine-protein kinase Nek7 (Homo sapiens), sequence (Q8TDX7 whole entry, looked up): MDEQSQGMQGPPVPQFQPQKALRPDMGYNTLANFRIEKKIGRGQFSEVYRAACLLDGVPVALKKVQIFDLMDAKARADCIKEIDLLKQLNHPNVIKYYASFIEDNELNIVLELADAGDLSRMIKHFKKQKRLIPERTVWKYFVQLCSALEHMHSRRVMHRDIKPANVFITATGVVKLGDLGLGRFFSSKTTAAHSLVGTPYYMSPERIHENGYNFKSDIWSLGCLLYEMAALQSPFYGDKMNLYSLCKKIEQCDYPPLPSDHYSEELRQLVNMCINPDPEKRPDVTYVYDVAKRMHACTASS
# [19] = target: Serine/threonine-protein kinase Nek7 (Homo sapiens) (UniProt Q8TDX7); details: at 1 µM
# [20] = target: T7, Serine/threonine-protein kinase Nek9 (Homo sapiens) (UniProt Q8TD19); details: at 0.1 µM;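 note: reported value is the mean percent inhibition of NEK9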
# T7 sequence (whole entry): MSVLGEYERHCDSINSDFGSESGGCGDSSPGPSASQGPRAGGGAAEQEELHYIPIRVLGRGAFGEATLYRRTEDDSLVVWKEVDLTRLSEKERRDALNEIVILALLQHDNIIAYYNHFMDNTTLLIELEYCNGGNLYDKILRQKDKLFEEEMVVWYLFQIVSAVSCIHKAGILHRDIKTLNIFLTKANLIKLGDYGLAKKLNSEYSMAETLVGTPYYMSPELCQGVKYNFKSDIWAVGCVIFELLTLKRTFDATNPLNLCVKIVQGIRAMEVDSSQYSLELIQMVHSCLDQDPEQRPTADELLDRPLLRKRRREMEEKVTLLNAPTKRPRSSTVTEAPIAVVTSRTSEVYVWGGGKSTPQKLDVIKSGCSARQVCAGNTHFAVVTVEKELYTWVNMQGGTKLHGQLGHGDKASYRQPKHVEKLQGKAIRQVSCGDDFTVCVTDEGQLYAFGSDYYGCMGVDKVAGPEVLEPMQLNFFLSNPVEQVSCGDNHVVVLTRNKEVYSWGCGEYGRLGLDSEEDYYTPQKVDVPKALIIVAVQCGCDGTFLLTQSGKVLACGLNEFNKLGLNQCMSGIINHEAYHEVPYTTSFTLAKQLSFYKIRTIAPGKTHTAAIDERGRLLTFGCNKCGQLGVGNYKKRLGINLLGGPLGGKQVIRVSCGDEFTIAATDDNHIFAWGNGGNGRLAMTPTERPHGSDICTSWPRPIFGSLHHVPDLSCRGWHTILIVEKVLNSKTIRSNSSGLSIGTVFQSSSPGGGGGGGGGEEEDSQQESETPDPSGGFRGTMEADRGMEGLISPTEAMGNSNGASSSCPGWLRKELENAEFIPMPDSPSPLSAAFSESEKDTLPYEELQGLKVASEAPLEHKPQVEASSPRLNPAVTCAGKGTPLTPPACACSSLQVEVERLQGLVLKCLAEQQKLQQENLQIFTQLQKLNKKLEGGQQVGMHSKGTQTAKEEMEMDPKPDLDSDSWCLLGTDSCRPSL
# Sphingosine kinase 1 (Homo sapiens), sequence (Q9NYA1 whole entry): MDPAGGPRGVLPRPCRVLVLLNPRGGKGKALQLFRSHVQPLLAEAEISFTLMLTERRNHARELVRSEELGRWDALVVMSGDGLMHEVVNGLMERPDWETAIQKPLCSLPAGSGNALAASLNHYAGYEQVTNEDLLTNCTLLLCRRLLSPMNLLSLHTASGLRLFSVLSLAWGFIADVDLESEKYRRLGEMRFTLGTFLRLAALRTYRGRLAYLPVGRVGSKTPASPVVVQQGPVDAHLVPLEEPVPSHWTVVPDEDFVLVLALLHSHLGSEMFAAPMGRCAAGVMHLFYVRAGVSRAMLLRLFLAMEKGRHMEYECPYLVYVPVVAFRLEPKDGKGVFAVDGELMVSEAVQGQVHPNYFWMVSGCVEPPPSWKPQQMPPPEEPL
smiles,measurement,setting,value
Cc1ccc2c(c1)/C(=N/Nc1ccc(S(N)(=O)=O)cc1)C(=O)N2,inhibition,[1],0.07%
same,inhibition,[2],0.19%
same,inhibition,[3],0.62%
same,inhibition,[4],-2.8%
same,inhibition,[5],-4.47%
same,inhibition,[6],8.72%
same,inhibition,[7],4.99%
same,inhibition,[8],1.92%
same,inhibition,[9],1.12%
same,inhibition,[10],-5.56%
same,inhibition,[11],-2.89%
same,inhibition,[12],-0.29%
same,inhibition,[13],1.65%
same,inhibition,[14],0.94%
same,inhibition,[15],0.07%
same,inhibition,[16],-2.33%
same,inhibition,[17],-1.82%
same,inhibition,[18],2.58%
same,inhibition,[19],2.3%
same,inhibition,[20],2%
